Only some compounds are listed: those with a hit (about 14% of all), similar ones and a draw of the others.
CRE Fsk mod: Cell signaling CRE-BLA (Fsk stim) | CHO CRE-bla reporter (cAMP response element driving beta-lactamase), forskolin EC10, beta-lactamase ratio | Potency, µM (series often up to 38.2 µM), usual class: activators | hit rate 2.5% among 71,000; active means well fitted activation curve with a large enough effect in the signal ratio, with a control signal flat, not every such curve was filed as active; inconclusive means small, poorly fitted or top-dose-only effect, or effect the other way, or a change in a side signal; the % refers to the signal ratio
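CRE-bla CHO reporter cells treated with compound titration plus EC10 NKH 477 (water-soluble forskolin), incubated 3 h at 37 °C; CCF4 loading 2 h at room temperature, 460/530 nm emission ratio read, AC50 values derived for positive or negative modulators.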
4MU fluor: qHTS Assay for Spectroscopic Profiling in 4-MU Spectral Region; compound autofluorescence, 340/450 nm, 4-MU equivalents; stronger effect = higher value; max dye-equivalent concentration, M; hit rate 11% among 59,000; AID 589, 2007; in the data active means max dye-equivalent concentration above about 10 nM; inconclusive means mostly about 1.1 nM to 9.6 nM
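Compounds in 100 mM Tris, pH 8.0, incubated 15 min at room temperature, then fluorescence read at 340 nm excitation/450 nm emission. Signal converted to 4-MU dye-equivalent concentration using an on-plate six-point 4-MU standard curve.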
HADH2 inh: qHTS Assay for Inhibitors of HADH2 (Hydroxyacyl-Coenzyme A Dehydrogenase, Type II); 3-hydroxyacyl-CoA dehydrogenase type-2 (Homo sapiens), Q99714; recombinant HADH2, NADH fluorescence, beta-hydroxybutyryl-CoA; Potency, µM (top dose mostly 57.1 µM), usual class: inhibitors; hit rate 3.4% among 73,000; further: nearly all actives have a fitted effect of over 60% in size
Target sequence (Q99714 whole entry, looked up, one chain of several): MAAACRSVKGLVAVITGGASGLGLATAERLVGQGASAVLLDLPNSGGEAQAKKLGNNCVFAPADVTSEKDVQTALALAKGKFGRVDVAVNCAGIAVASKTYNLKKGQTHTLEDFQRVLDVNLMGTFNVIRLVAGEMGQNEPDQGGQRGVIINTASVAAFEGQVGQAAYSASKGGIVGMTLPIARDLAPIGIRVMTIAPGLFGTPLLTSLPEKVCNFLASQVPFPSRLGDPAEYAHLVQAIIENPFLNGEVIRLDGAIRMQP
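Read-out: 360 nm excitation, 450 nm emission, kinetic over 4 min. Conditions: His-tagged human HADH2 20 nM, pH 9.0 Tris with Tween-20, 1 mM NAD+, 90 uM beta-hydroxybutyryl-CoA.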
A350 autofl: qHTS Assay for Spectroscopic Profiling in A350 Spectral Region; Compound autofluorescence, 340/450 nm, Alexa 350 dye-equivalents; stronger effect = higher value; max dye-equivalent concentration, M; hit rate 11% among 59,000; AID 590, 2007; in the data active means max dye-equivalent concentration above about 10 nM; inconclusive means mostly about 1.1 nM to 9.6 nM
AID923: qHTS Assay for Allosteric/Competitive Inhibitors of Caspase-1: Spectroscopic Profiling in AFC Spectral Region | compound fluorescence, AFC spectral region (405/520 nm) | Potency, µM (titrated, usually from 57.5 µM), actives largely listed as activators | hit rate 1.1% among 75,000 | AID 923, 2007
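Compound autofluorescence profiled at 405 nm ex/520 nm em during kinetic caspase 1 run (50 nM enzyme, 5 uM Ac-WEHD-AFC, HEPES pH 7.5, 10 mM DTT). Titration up to 57 uM; baseline from regression intercept, normalized to AFC standard curve.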
HSD17B inh: qHTS Assay for Inhibitors of HSD17B4, hydroxysteroid (17-beta) dehydrogenase 4; 3-hydroxyacyl-CoA dehydrogenase type-2 (Homo sapiens), Q99714; recombinant HSD17B10, NADH fluorescence kinetic; Potency, µM (titrated, usually from 57.1 µM), hits mostly inhibitors; hit rate 7.6% among 75,000; AID 893, 2007;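 further: the protocol describes HADH2 (HSD17B10) and not the HSD17B4 of the title; nearly all actives have a fitted effect of over 70% in size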
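His-tagged E. coli-expressed HADH2 at 20 nM in 100 mM Tris-HCl pH 9.0 with 0.01 % Tween-20, preincubated 15 min with compound at room temperature. Reaction with 1 mM NAD+ and 90 uM beta-hydroxybutyryl coenzyme A; NADH fluorescence (360/450 nm) read kinetically over 4 min, last minus first point.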
A number is an active result; [ ] = dose if it differs, or a comment. Unless noted, the call rests on the fitted dose curve; in most records, active means well fitted curve in the direction sought with a large enough effect; inconclusive means small, poorly fitted or top-dose-only effect, or another doubt; inactive means no such curve, though single readings can be large; an effect the other way counts as inactive or inconclusive.

CC(=O)Nc1ccc(Nc2ncnc3c2cnn3-c2cccc(C)c2)cc1 was read as HADH2 inh inactive, AID923 inactive and HSD17B inh inactive.
For O=C(NCCOC(=O)c1cccs1)c1cccnc1 the results were CRE Fsk mod inactive, 4MU fluor inactive, HADH2 inh inactive, A350 autofl inactive, AID923 inactive and HSD17B inh inactive.
For O=C1c2sc3nc4ccccc4n3c2C(=O)N1c1ccccc1Cl the results were CRE Fsk mod inactive, 4MU fluor inactive, HADH2 inh 7.94µM, A350 autofl inactive, AID923 inactive and HSD17B inh inactive.
CCOc1ccccc1NC(=O)CC1Nc2cc(C)c(C)cc2NC1=O (stereo unspecified) was read as CRE Fsk mod inconclusive, HADH2 inh inactive, AID923 inactive and HSD17B inh 20µM.
Screening N#CCCN(C(=O)Nc1ccccc1)c1ccccc1 returned CRE Fsk mod inactive, 4MU fluor inactive, HADH2 inh inactive, A350 autofl inactive, AID923 inactive and HSD17B inh inconclusive.
Screening CCC(C)NC(=O)c1cc(-c2ccc(OC)cc2)on1 (stereo unspecified) returned CRE Fsk mod inconclusive, 4MU fluor inactive, HADH2 inh inactive, A350 autofl inactive, AID923 inactive and HSD17B inh inconclusive.
`COc1ccc(Cc2nn3c(-c4ccccc4Br)nnc3s2)cc1` gave CRE Fsk mod inactive, 4MU fluor inactive, HADH2 inh inactive, A350 autofl inactive, AID923 inactive and HSD17B inh inactive.
Screening Clc1ccc2c(NCCNc3ccnc4cc(Cl)ccc34)ccnc2c1 returned CRE Fsk mod inactive[7.6 µM], 4MU fluor inactive, HADH2 inh inactive[11.4 µM], A350 autofl inactive, AID923 inactive[11.5 µM] and HSD17B inh inactive[11.4 µM].
`O=C1CCCC2=C1C(c1ccccc1O)C1=C(CCCC1=O)O2` gave CRE Fsk mod inactive, 4MU fluor inactive, HADH2 inh inactive, A350 autofl inactive, AID923 inactive and HSD17B inh inactive.
Cc1ccccc1OCCNC(=O)CNC(=O)c1ccccc1O was read as CRE Fsk mod inactive, 4MU fluor 1.54e-08M, HADH2 inh inactive, A350 autofl 1.73e-08M, AID923 inactive and HSD17B inh 25.1µM.
`Cn1ccc(O)c(C#N)c1=O` gave CRE Fsk mod inconclusive, 4MU fluor inactive, HADH2 inh inactive, A350 autofl inactive, AID923 inactive and HSD17B inh inactive.
`CC12CC(NC(=O)N1c1cccc(C(=O)N3CCN(c4ccccc4)CC3)c1)c1ccccc1O2` (stereo unspecified) gave CRE Fsk mod inactive, 4MU fluor inactive, HADH2 inh inactive, A350 autofl inactive, AID923 inactive and HSD17B inh inactive.
For COc1cc(O)cc(/C=C/c2ccccc2)c1 the results were AID923 inactive and HSD17B inh 20µM.
For CCOC(=O)C1CCN(C(=O)CN(c2cccc(C(F)(F)F)c2)S(C)(=O)=O)CC1 the results were CRE Fsk mod inactive, 4MU fluor inactive, HADH2 inh inactive, A350 autofl inactive, AID923 inactive and HSD17B inh inactive.
`O=C1CSC(c2cccs2)N1c1ccccc1` (stereo unspecified) gave CRE Fsk mod inactive, 4MU fluor inconclusive, HADH2 inh inactive, A350 autofl 1.1e-08M, AID923 inactive and HSD17B inh inactive.
For CCCOc1ccccc1NC(=O)c1ccc(N)cc1 the results were CRE Fsk mod inactive, 4MU fluor inactive, HADH2 inh inactive, A350 autofl inactive, AID923 inactive and HSD17B inh inactive.
For O[C@@H]1[C@@H]2c3cc4c(cc3CN3CCC(=C[C@@H]1O)[C@H]23)OCO4 the results were CRE Fsk mod 0.79µM, 4MU fluor 1.1e-07M, HADH2 inh inactive, A350 autofl 9.9e-08M, AID923 inactive and HSD17B inh inactive.
Screening COc1ccc(N2CSC3=C(C#N)C(c4cc(OC)ccc4OC)CC(=O)N3C2)c(OC)c1 (stereo unspecified) returned CRE Fsk mod inconclusive, HADH2 inh 2µM, AID923 inactive and HSD17B inh 16µM.

Compound activity from PubChem.
